# From the supplement of paper PMC6555819
# What was measured:
# Assay in all cases: PBM binding z-score (relative to random genomic background probes); higher = stronger binding; sequences stand for … in GC…GCGATTGACAGCGTAGAATGAAGG
# [1] = test system: FXR:RXRa (NR concentration 270 nM, RXRa partner concentration 90 nM)
# Procedure, shortened: (§1)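 Binding z-scores were set against random background probes. The data came from custom Agilent 4×180K protein-binding microarrays carrying double-stranded probes with 34-nt variable regions, incubated 1 h with ligand-free nuclear receptor dimers. Partner-specific antibodies detected binding, and scanned fluorescence was regression-normalized.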
# [2] = test system: LXRa:RXRa (NR concentration 270 nM, RXRa partner concentration 90 nM)
# Procedure, shortened: as §1
# [3] = test system: LXRa homodimer (NR concentration 270 nM)
# Procedure, shortened: as §1
# [4] = test system: LXRb:RXRa (NR concentration 270 nM, RXRa partner concentration 90 nM)
# Procedure, shortened: as §1
# [5] = test system: LXRb homodimer (NR concentration 270 nM)
# Procedure, shortened: as §1
# [6] = test system: PPARa:RXRa (NR concentration 270 nM, RXRa partner concentration 90 nM)
# Procedure, shortened: as §1
# [7] = test system: PPARg:RXRa (NR concentration 180 nM, RXRa partner concentration 90 nM)
# Procedure, shortened: as §1
# [8] = test system: PPARg:RXRa 270nM:90nM, anti-RXR (NR concentration 270 nM, RXRa partner concentration 90 nM)
# Procedure, shortened: as §1
# [9] = test system: PPARg:RXRa 30nM:10nM, anti-RXR (NR concentration 30 nM, RXRa partner concentration 10 nM)
# Procedure, shortened: as §1
# [10] = test system: PPARg:RXRa 90nM:30nM, anti-RXR (NR concentration 90 nM, RXRa partner concentration 30 nM)
# Procedure, shortened: as §1
# [11] = test system: PPARg:RXRa DBDmut IVT, anti-RXR (DBD mutation: RXRa K156A/R161A, NR concentration 270 nM, RXRa partner concentration 90 nM)
# Procedure, shortened: as §1
# [12] = test system: PPARg:RXRa IVT, anti-PPARg (NR concentration 270 nM, RXRa partner concentration 90 nM)
# Procedure, shortened: as §1
# [13] = test system: PPARg DBDmut:RXRa IVT, anti-PPARg (DBD mutation: PPARg1 K132A/R137A, NR concentration 270 nM, RXRa partner concentration 90 nM)
# Procedure, shortened: as §1
# [14] = test system: PPARg DBDmut IVT, anti-PPARg (DBD mutation: PPARg1 K132A/R137A, NR concentration 270 nM)
# Procedure, shortened: as §1
# [15] = test system: PPARg homodimer (NR concentration 180 nM)
# Procedure, shortened: as §1
# [16] = test system: PXR:RXRa (NR concentration 270 nM, RXRa partner concentration 90 nM)
# Procedure, shortened: as §1
# [17] = test system: PXR homodimer (NR concentration 270 nM)
# Procedure, shortened: as §1
# [18] = test system: RARa:RXR (NR concentration 270 nM, RXRa partner concentration 90 nM)
# Procedure, shortened: as §1
# [19] = test system: RARa homodimer (NR concentration 270 nM)
# Procedure, shortened: as §1
# [20] = test system: RARb:RXRa (NR concentration 270 nM, RXRa partner concentration 90 nM)
# Procedure, shortened: as §1
Sequence,PBM binding z-score [1],PBM binding z-score [2],PBM binding z-score [3],PBM binding z-score [4],PBM binding z-score [5],PBM binding z-score [6],PBM binding z-score [7],PBM binding z-score [8],PBM binding z-score [9],PBM binding z-score [10],PBM binding z-score [11],PBM binding z-score [12],PBM binding z-score [13],PBM binding z-score [14],PBM binding z-score [15],PBM binding z-score [16],PBM binding z-score [17],PBM binding z-score [18],PBM binding z-score [19],PBM binding z-score [20]
ATCGCAAGGTCGACGAGGTGAGTATACACCGTTT,1.64,1.32,-0.778,1.06,-0.359,2.74,1.28,0.926,-0.0262,0.379,-0.013,1.1,0.104,0.00511,0.0263,1.89,0.566,2.55,-0.403,2.49
CTCGAAAGGTCGGTTGAAGTGAGTATACGGATAA,1.48,1.58,-0.00237,1.54,0.166,2.45,0.257,1.02,0.428,0.796,-0.0991,0.86,0.362,0.582,0.716,1.17,0.13,1.38,0.453,3
GCGACTGGGGCATCAGCAGGTTACCAAAACTTAA,-0.46,-0.0944,-0.294,0.621,-0.676,1.34,0.564,0.743,-0.555,-0.000266,3.95,3.39,-1.31,-0.989,0.651,-0.0279,-0.564,0.57,-0.274,0.893
TCAAATAGGTAAAGGTGAAAGTCGAACGATATGA,0.93,1.78,0.0504,1.72,0.00812,3.48,3.34,4.34,5,4.99,3.65,3.47,1.88,0.968,2.04,1.17,0.187,1.93,0.988,2.28
CAAACTAGGTGACAGAGGTCAAAGTCCGTGCGTA,4.84,5.47,4.88,5,1.14,5.75,7.83,6.75,4.75,6.85,8,8.03,1.36,0.411,2.02,5.61,2.31,5.38,1.29,4.12
TCATATAGGTAAATGTGAAAGTCGAACGATATGA,0.203,0.245,-0.116,0.343,-0.015,0.983,1.44,2.01,3.79,2.88,3.33,2.26,1.69,1.36,0.31,0.168,-0.0723,0.602,0.286,0.153
ATCTCTAGGTAAAAGTTCAGTGTATCCCGAGGAT,0.805,1.47,1.82,1.14,0.968,4.08,7.71,8.23,7.05,9.47,2.32,3.71,1.69,1.72,1.66,2.25,2.23,1.53,1.59,2.5
CCTTACGGGGCACTCCAGGTTATAGCATCGGAGT,0.717,5.05,0.548,1.13,-0.636,0.679,0.305,0.0783,-0.441,-0.274,0.818,0.578,-0.912,-1.1,0.148,0.683,-0.195,0.828,-0.55,1.05
TTACCAAGATGAAGGTCGTTGATCCCTCTGTAGA,1.47,1.91,-0.0555,1.48,-0.663,1.33,0.406,1.7,1.5,1.72,0.471,0.0475,0.286,0.663,0.704,1.15,-0.0787,1.18,0.48,0.617
CGAACTAGGTCATTGACAGGAGAGTGAATAGTAA,4.67,2.65,0.0352,1.64,-0.158,4.89,7.41,6.44,3.96,5.77,7.92,8.28,2.36,3.6,1.32,1.04,0.0101,1.99,0.473,3.65
ATCTCTAGGTAAAGTTCACTGAAAGATCGATAGA,2.15,3.16,3.22,2.37,1.29,3.64,5.42,5.61,4.25,5.65,2.42,3.28,2.5,1.51,2.51,3.54,2.92,2.82,1.43,3.51
TCTCCTAGGTCAGTTGGTCAGCTAACGAGCTGCC,1.57,1.17,0.111,1.26,1.43,1.89,0.491,2.47,2.9,2.75,2.85,3.32,1.43,0.66,1.05,0.732,-0.3,0.918,0.238,3.52
TCGAGTAGGCTAGGGGCATTCAGAATGGCGTCGA,-0.172,-0.557,-0.903,-0.262,-1.16,0.162,-0.111,0.716,0.676,0.504,0.831,-0.362,-1.38,-1.61,-0.968,-0.194,-0.983,-0.131,-1,0.171
GCTTGTAGATCATGGTTAAGAAAGACTAAGCTAA,-0.444,-0.5,-0.382,-0.729,-0.647,-0.285,-0.054,0.171,-0.126,-0.187,0.856,0.283,0.687,-0.0333,0.17,-0.334,-0.29,-0.161,-0.00288,-0.371
